Structures are written as SMILES. The whole screen tested about 220,000 compounds, of which about 970 (0.44%) were called active. The list comes from a sample in which actives are over-represented; it also holds similar structures and randomly drawn compounds. Unmarked numbers belong to inactive results. Cut-off read from the data, not from the text of the source: active = activation above about 27%; inactive = the rest.

For this assay, the target named is Neuropeptide Y receptor type 2 (Homo sapiens) (UniProt P49146). Briefly: NPY-Y2 potentiators or agonists, primary screen, cell-based (AID 1359).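 Note: cells stimulated with NPY near EC25 plus isoproterenol at EC100; 0% = vehicle plus submaximal agonist and 100% = vehicle plus saturating agonist.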 The settings on record: cells expressing NPY-Y2, potentiator/agonist read-out; at 3.6 µM; active compounds read high.
Sequence of Neuropeptide Y receptor type 2 (Homo sapiens) (P49146 whole entry, looked up): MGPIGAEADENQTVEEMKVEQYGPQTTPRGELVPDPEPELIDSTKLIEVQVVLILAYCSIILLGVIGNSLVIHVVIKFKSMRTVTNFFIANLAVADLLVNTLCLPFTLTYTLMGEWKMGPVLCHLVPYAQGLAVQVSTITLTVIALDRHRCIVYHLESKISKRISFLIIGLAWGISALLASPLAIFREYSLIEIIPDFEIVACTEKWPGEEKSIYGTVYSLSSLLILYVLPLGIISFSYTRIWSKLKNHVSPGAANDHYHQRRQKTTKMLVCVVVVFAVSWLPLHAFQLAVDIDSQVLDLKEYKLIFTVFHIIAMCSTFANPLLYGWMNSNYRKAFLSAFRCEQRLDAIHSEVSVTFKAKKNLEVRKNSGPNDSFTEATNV
Turning to `CCC(=O)c1ccc(N2CCN(C(=O)c3cc([N+](=O)[O-])ccc3F)CC2)c(F)c1`, the activation was -2.53%.
Then `Cc1noc(COc2ccccc2OCc2onc(C)c2Cl)c1Cl`, with 0.6%; and `Cc1nn(CCOc2ccc(Br)cc2)c(C)c1[N+](=O)[O-]`, with 14.5%; and `N/C(=N\S(=O)(=O)c1cc(C(F)(F)F)cc(C(F)(F)F)c1)c1cccs1`, with 46% (active).
With `O=C1CC(Sc2ncn[nH]2)C(=O)N1c1ccccc1` (configuration not stated) the figure was -10.2%.
With `O=C(Nc1ccc(N2CCOCC2)nc1)c1c(F)cccc1F` the figure was -10.2%; with `CCOC12CC(C)(C)CC(C)(CC3=C1C(=O)CC(C)(C)C3)C2` (configuration not stated), -1.87%.
`Cc1cccc(NC(=O)CN2C(=O)CNC2=O)c1`: the activation was -5.86%.
Then `O=C(CSc1ncnc2scc(-c3ccccc3)c12)NCc1ccc2c(c1)OCO2`, with -18.5%.
Then `OC(COCC1COc2ccccc2O1)CN1CCN(c2ccc(F)cc2)CC1` (configuration not stated), with 80.4% (active); and `CCCCCCCC1(C)NC(=O)N(CC(=O)Nc2cc(C)on2)C1=O` (configuration not stated), with 8.45%; and `CCOc1ccc(C(=O)NC2CCN(CC(=O)NCc3cccs3)CC2)cc1`, with 13.5%.
Then `C#CCOCCOCCOCCNc1nc(N2CCN(C(=O)[C@H](CCCCN)n3cc([C@@H](N)C(C)CC)nn3)CC2)nc(N2CCN(C(=O)[C@H](Cc3ccc(O)cc3)n3cc([C@@H](N)C(C)CC)nn3)CC2)n1` (some centres not stated), with 104% (active).
On to `O=c1cc(N2CCN(Cc3ccccc3)CC2)c(-c2ccccc2)n[nH]1`, for which the activation was 12.9%.
With `COc1cc(NC(=O)c2ccccc2NS(=O)(=O)c2ccc(Cl)s2)cc(OC)c1` the figure was 44% (active).
In the case of `COc1cccc2sc(N(CCCN(C)C)C(=O)C(c3ccccc3)c3ccccc3)nc12`, the activation was 95.6% (active).
Then `COc1ccc2nc(Nc3nc4ccc(NC(C)=O)cc4s3)sc2c1`, with -3.69%; and `O=C(Cn1cnc2ccccc2c1=O)NCC1COc2ccccc2O1` (configuration not stated), with 4.37%.
With `Oc1c(Br)cc(/C=N/NC(=S)NCC2CCCO2)cc1Br` (configuration not stated) the figure was 5.85%.
With `Cn1nc(C(C)(C)C)c(NC(=O)c2sccc2Cl)c1C(C)(C)C` the figure was -3.45%; with `COc1ccc2[nH]c3ccc(OC)cc3c2c1`, 65.6% (active).
For `CCN(C(=O)COc1cccnc1[N+](=O)[O-])C1CCS(=O)(=O)C1` (configuration not stated), the activation was -0.31%.
With `Cc1cccn2c(CN(C)C3CCCc4ccccc43)c(C(=O)N3CCOCC3)nc12` (configuration not stated) the figure was -13.5%; with `O=C(CC(=O)Nc1ccc(Cl)c(Cl)c1)N/N=C/c1ccc(O)cc1`, 7.69%; with `Cc1ccccc1OCC(O)CN1CCN(c2ccccn2)CC1` (configuration not stated), 17.9%.
Consider `O=C(Nc1sc2c(c1-c1nc3ccccc3[nH]1)CCCC2)C1CC1`, for which the activation is 30.3% (active).
Regarding `CCC(=O)N1CCC(C(N)=O)(N2CCCCC2)CC1`, the activation is -10.4%.
As for `CCOC(=O)C1=C(N)N2C(=O)C(C)SC2=C(C(=O)OCC)C1c1cc(OC)c(OC)c(OC)c1` (configuration not stated), the activation is -1.02%.
Turning to `CCN(C(=O)COC(=O)c1cc(S(=O)(=O)N2CCc3ccccc32)ccc1OC)C1CCS(=O)(=O)C1` (configuration not stated), the activation was -3.32%.
For `COC(=O)c1ccccc1NC(=O)c1ccccc1NS(C)(=O)=O`, the activation was -6.98%.
Regarding `CSCC(=O)N1CCCC(C(=O)c2cc(F)ccc2F)C1` (configuration not stated), the activation is 0.81%.
For the compound `CCO[C@H]1OC(C(=O)N2CCN(Cc3ccccc3)CC2)=C[C@@H](c2cn(C(C)=O)c3ccccc23)[C@@H]1CCCO`, the activation was -8.85%.
Consider `CC(=O)C1C(c2ccc(Cl)cc2)NC(=O)NC1(O)C(F)(F)F` (configuration not stated), for which the activation was -6.52%.
With `O=C(Nc1nc2ccc([N+](=O)[O-])cc2s1)c1ccncc1` the figure was 17.8%; with `COc1ccc(C(=O)NC2(C(F)(F)F)NC(=O)N(CCCc3ccccc3)C2=O)c(OC)c1OC` (configuration not stated), -6.73%.
Regarding `CC(=O)c1c(C)[nH]c(=S)c(C#N)c1-c1ccc(F)cc1`, the activation was -13.5%.
Regarding `COc1cccc(CNn2cn[nH]c2=S)c1OCc1ccccc1`, the activation was 2.42%.
With `CCOC(=O)c1sc2nc(C)[nH]c(=O)c2c1C` the figure was -3.44%.
With `CCSc1nnc(NC(=O)Cc2ccccc2OC)s1`, the activation was -5.68%.
With `N#C/C(=C\N1CCOCC1)S(=O)(=O)c1ccc(Cl)cc1` the figure was 8.91%; with `COCC1CCCN(Cc2nc(-c3ccc4c(c3)OCO4)no2)C1` (configuration not stated), -10.6%; with `COC(=O)c1ccc(NC(=O)c2ccccc2NS(=O)(=O)c2ccccc2)cc1`, 34.4% (active).
Then `O=[N+]([O-])c1ccc(N2CCN(CC(O)COc3ccccc3)CC2)cc1` (configuration not stated), with -7.01%.
For the compound `O=C(CC(O)(C(F)(F)F)C(F)(F)F)Nc1ccc(Cl)c(Cl)c1`, the activation is 52.9% (active).
On to `Cc1nc([N+](=O)[O-])cn1CC(=O)Nc1ccc2c(c1)OCO2`, for which the activation was -19.2%.
Then `C[n+]1ccc(/C=C/c2c[nH]c3ccccc23)cc1`, with 3.07%.
Consider `Cc1c(Cl)cccc1NC(=O)CSc1ccc(-c2cccnc2)nn1`, for which the activation was 2.4%.
Then `O=S(=O)([N-]c1nc2ccccc2nc1-[n+]1ccc(Cc2ccccc2)cc1)c1ccc(Br)s1`, with -4%; and `COc1ccc(C2c3c(C)nn(-c4ccccc4)c3NC(=O)N2c2ccccc2)cc1` (configuration not stated), with 11.1%.
Consider `CN(C)S(=O)(=O)c1ccc(NC(=O)COC(=O)c2n[nH]c3ccccc23)cc1`, for which the activation is 32.2% (active).
In the case of `O=C(Nc1ccccc1)N1CCN(C2c3ccccc3-c3ccccc32)CC1`, the activation is -13.1%.
For the compound `Cn1c(=O)c(Sc2ccc(Cl)cc2)c(O)c2ccccc21`, the activation is -8.34%.
Regarding `CN(CCO)Cc1csc2ccc(Br)cc12`, the activation was -20.4%.
With `CCOC(=O)N1CCN(C(=O)Cn2cnc3ccccc3c2=O)CC1` the figure was 2.69%; with `CC(=O)N1C(=O)/C(=C2\SC(=S)N(NC(=O)c3ccc(O)cc3)C2=O)c2ccccc21`, -3.06%; with `Cc1noc(COc2ccccc2OCC(O)CNC(C)(C)C)n1` (configuration not stated), 102% (active).
`CCOC(=O)c1c(C)nn(-c2ncccc2NC(=O)CCC(=O)O)c1C`: the activation was 2.97%.
Consider `COC(=O)CSc1nc2c(c(C3CC=CCC3)c1C#N)CCC2` (configuration not stated), for which the activation was -6.44%.
Turning to `OC(COc1cccc2ccccc12)CN1CCN(c2ccccn2)CC1` (configuration not stated), the activation was 58.3% (active).
With `CCOc1ccc(S(=O)(=O)N(CC(=O)NCC(F)(F)F)Cc2ccco2)cc1` the figure was -4.11%.
For `C=CCSc1nnc(NC(=O)c2ccc(NC(C)=O)cc2)s1`, the activation is -3.89%.
With `O=C(O)CCC(=O)Nc1nc2ccc([N+](=O)[O-])cc2s1` the figure was 0.15%; with `Cc1cccc(-c2nc3c(c(SCC(=O)N4CCOCC4)n2)CCCC3)c1`, -7.06%; with `CCCN(CC(=O)Nc1ccccc1C)C(=O)c1cc(=O)[nH]c2ccccc12`, -12.5%.
Consider `CC(=O)OC(C(=O)NCCc1ccccc1)c1cccnc1` (configuration not stated), for which the activation is -16.8%.
As for `CCOC(=O)c1[nH]ncc1CN1CCCC(C(=O)c2ccc(OC)cc2C)C1` (configuration not stated), the activation was 3.33%.
Then `CC(C)(C)CC(C)(C)NCC(O)COCCOc1ccc(Br)cc1` (configuration not stated), with -6.14%; and `Cc1cccc(C)c1NC(=O)C(c1ccccc1)N1CC(=O)Nc2ccccc21` (configuration not stated), with -1.44%; and `Cc1ccc(S(=O)(=O)N2CCN(C(=O)COC(=O)c3c(C)noc3C)CC2)c(C)c1`, with -1.02%.
Then `COc1ccc2nc(NC(=O)c3ccc(Br)s3)sc2c1`, with 11.8%; and `Oc1ccc(/C=N/Nc2ccc(C(F)(F)F)cn2)cc1O`, with 28.2% (active); and `C#CCOCCOCCOCCNc1nc(N2CCN(C(=O)[C@H](Cc3ccc(O)cc3)n3cc(C(N)CC(C)C)nn3)CC2)nc(N2CCN(C(=O)[C@H](CCC(=O)O)n3cc(C(N)[C@H](C)CC)nn3)CC2)n1` (some centres not stated), with -9.15%.
Then `Cc1ccc(S(=O)(=O)/N=C(\N)c2ccc(F)cc2)cc1`, with 9.83%.
On to `CC(C)NC(=O)NNc1c(Cl)cncc1Cl`, for which the activation is -6.55%.
Then `CN(C)CCCN(C(=O)COc1ccccc1)c1nc2c(Cl)cccc2s1`, with -2.96%; and `CC(=O)NCC(O)c1ccc([N+](=O)[O-])cc1` (configuration not stated), with 7.64%; and `Cc1ccnc(NC(=O)C(C)N2C(=O)c3ccccc3C2=O)c1` (configuration not stated), with -9.95%.
Take `CCOC(=O)c1c(C)nc2c(c1C)c(=O)oc1ccccc12`: the activation was -26.5%.
With `CC(=O)c1c(-c2ccccc2)c2ccccc2[nH]c1=O` the figure was 6.99%; with `CC(Nc1ccccc1)c1cccnc1` (configuration not stated), 40.2% (active); with `O=C(Nc1cccc(-c2nc3ccccc3[nH]2)c1)c1ccc(C(=O)Nc2cccc(-c3nc4ccccc4[nH]3)c2)cc1`, 0.29%.
Then `O=C(c1ccc2c(c1)OCO2)N1CCOCC1`, with 7.94%; and `Cc1oc2cc([N+](=O)[O-])c(O)c([N+](=O)[O-])c2c1C(=O)c1ccc(Br)cc1`, with 8.73%.
On to `COc1ccc(C(=O)C2CCCN(Cc3cccn3-c3ccccn3)C2)c(C)c1` (configuration not stated), for which the activation is 89.8% (active).
Then `Cc1ccccc1C(CC(=O)c1cccs1)C(C#N)C#N` (configuration not stated), with 4.09%.
With `OCCNCc1cccc(OCc2ccccc2Cl)c1` the figure was -2.33%.
As to `CC(CO)NCC12CC3CC(CC(C3)C1)C2` (configuration not stated), the activation is 2.65%.
Then `O=C(NC1C2CC3CC(C2)CC1C3)c1ccc(N2CCNCC2)c([N+](=O)[O-])c1` (configuration not stated), with 29.4%; and `COc1ccccc1OCCNC(=O)c1cc([N+](=O)[O-])cc([N+](=O)[O-])c1`, with -7.14%.
With `CC(C)(C)OC(=O)N/N=C/c1ccc(C(=O)O)cc1` the figure was 10%.
Consider `O=C(c1c(Cl)cccc1Cl)N1CCN(c2cccc3[nH]ccc23)CC1`, for which the activation is 6.12%.
With `Cc1ccc(S(=O)(=O)N(Cc2ccc(Cl)cc2)c2ccccc2C(=O)NCc2cccnc2)cc1` the figure was -13.3%.

The values above are taken from PubChem BioAssay AID1359 (The Scripps Research Institute Molecular Screening Center, 2008).
